# Data from article PMC12820563, “FoxP3 forms a head-to-head dimer in vivo and stabilizes its multimerization on adjacent microsatellites”.
# The full ranking holds about 16,000 sequences; the median of “rpm ratio (pull-down/input)” is about 0.5, and the highest 2% start at about 5.5. What follows is part of a selection rich in the highest values, with near analogues and random picks from the rest.
# Target: T1, MBP-FoxP3dN (Mus musculus, UniProt Q99JB6 188-423)
# T1 sequence: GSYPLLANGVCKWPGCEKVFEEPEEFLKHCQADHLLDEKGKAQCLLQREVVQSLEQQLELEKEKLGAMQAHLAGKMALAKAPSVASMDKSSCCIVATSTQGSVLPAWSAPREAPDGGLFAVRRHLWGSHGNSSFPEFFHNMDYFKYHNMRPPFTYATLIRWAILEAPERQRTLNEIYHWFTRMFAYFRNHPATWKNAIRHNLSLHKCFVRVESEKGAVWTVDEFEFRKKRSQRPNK
# Assay: PD-seq (MBP pull-down with sequencing); 20 mM Tris-HCl pH 7.5, 100 mM NaCl, 1.5 mM MgCl2, 0.4 uM protein, 0.1 uM dsDNA library, 30 min, room temperature, amylose pull-down; high values mean tight binding
# Details: protein: recombinant; tags: His6-MBP; chain copies: 2; dsDNA, one strand shown
# Outline: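 The N-terminus-lacking fragment of mouse FoxP3 or FoxP1 carried a His6-MBP tag and was expressed in E. coli. At 0.4 µM it was incubated with 0.1 µM Klenow-filled degenerate double-stranded DNA library for 30 min at room temperature in Tris pH 7.5 buffer with NaCl and MgCl2, and complexes were caught on amylose resin, washed three times, released with proteinase K, PCR-barcoded and Illumina-sequenced. Binding is reads-per-million enrichment of pull-down over input with replicates pooled.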
row,Sequence,binding signal
1,GATGATTGTTCTCCCAGCTGATGAATTGACGTCTTCGAGTAAACAAATTTTCCTAATCTTTCTGTTCAAGCGCCATCTAC,0.448 RPM ratio (pull-down/input)
2,GATGATTGTTCTCCCAGCTGATGAATTGCTGTTATCGAGTAAACAAATTTTCCTAATCTTTCTGTTCAAGCGCCATCTAC,2.06 RPM ratio (pull-down/input)
3,GATGATTGTTCTCCCAGCTGATGAATTTTGCAACTCGAGTAAACAAATTTTCCTAATCTTTCTGTTCAAGCGCCATCTAC,6.24 RPM ratio (pull-down/input)
4,GATGATTGTTCTCCCAGCTGATGAATTTGCCATGTCGAGTAAACAAATTTTCCTAATCTTTCTGTTCAAGCGCCATCTAC,1.45 RPM ratio (pull-down/input)
5,GATGATTGTTCTCCCAGCTGATGAATTGCCATTTTCGAGTAAACAAATTTTCCTAATCTTTCTGTTCAAGCGCCATCTAC,1.02 RPM ratio (pull-down/input)
6,GATGATTGTTCTCCCAGCTGATGAATTGGTGCATTCGAGTAAACAAATTTTCCTAATCTTTCTGTTCAAGCGCCATCTAC,6.97 RPM ratio (pull-down/input)
7,GATGATTGTTCTCCCAGCTGATGAATTCATTCCGTCGAGTAAACAAATTTTCCTAATCTTTCTGTTCAAGCGCCATCTAC,0.236 RPM ratio (pull-down/input)
8,GATGATTGTTCTCCCAGCTGATGAATTTGTTGTTTCGAGTAAACAAATTTTCCTAATCTTTCTGTTCAAGCGCCATCTAC,7.66 RPM ratio (pull-down/input)
9,GATGATTGTTCTCCCAGCTGATGAATTCTTTTGTTCGAGTAAACAAATTTTCCTAATCTTTCTGTTCAAGCGCCATCTAC,0.487 RPM ratio (pull-down/input)
10,GATGATTGTTCTCCCAGCTGATGAATTACGCCTGTCGAGTAAACAAATTTTCCTAATCTTTCTGTTCAAGCGCCATCTAC,5.4 RPM ratio (pull-down/input)
11,GATGATTGTTCTCCCAGCTGATGAATTTATTTGTTCGAGTAAACAAATTTTCCTAATCTTTCTGTTCAAGCGCCATCTAC,6.33 RPM ratio (pull-down/input)
12,GATGATTGTTCTCCCAGCTGATGAATTGGCTGAATCGAGTAAACAAATTTTCCTAATCTTTCTGTTCAAGCGCCATCTAC,0.239 RPM ratio (pull-down/input)
13,GATGATTGTTCTCCCAGCTGATGAATTTTGTATATCGAGTAAACAAATTTTCCTAATCTTTCTGTTCAAGCGCCATCTAC,7.43 RPM ratio (pull-down/input)
14,GATGATTGTTCTCCCAGCTGATGAATTGGAAGCCTCGAGTAAACAAATTTTCCTAATCTTTCTGTTCAAGCGCCATCTAC,0.359 RPM ratio (pull-down/input)
15,GATGATTGTTCTCCCAGCTGATGAATTTTGTTGCTCGAGTAAACAAATTTTCCTAATCTTTCTGTTCAAGCGCCATCTAC,5.63 RPM ratio (pull-down/input)
16,GATGATTGTTCTCCCAGCTGATGAATTGCGTGTGTCGAGTAAACAAATTTTCCTAATCTTTCTGTTCAAGCGCCATCTAC,2.22 RPM ratio (pull-down/input)
17,GATGATTGTTCTCCCAGCTGATGAATTCCCGTCTTCGAGTAAACAAATTTTCCTAATCTTTCTGTTCAAGCGCCATCTAC,0.33 RPM ratio (pull-down/input)
18,GATGATTGTTCTCCCAGCTGATGAATTCGTGCCATCGAGTAAACAAATTTTCCTAATCTTTCTGTTCAAGCGCCATCTAC,2.18 RPM ratio (pull-down/input)
19,GATGATTGTTCTCCCAGCTGATGAATTGTCCGAATCGAGTAAACAAATTTTCCTAATCTTTCTGTTCAAGCGCCATCTAC,0.272 RPM ratio (pull-down/input)
20,GATGATTGTTCTCCCAGCTGATGAATTTGTATTATCGAGTAAACAAATTTTCCTAATCTTTCTGTTCAAGCGCCATCTAC,5.3 RPM ratio (pull-down/input)
21,GATGATTGTTCTCCCAGCTGATGAATTTTTTATGTCGAGTAAACAAATTTTCCTAATCTTTCTGTTCAAGCGCCATCTAC,0.31 RPM ratio (pull-down/input)

row,Sequence,binding signal
1,GATGATTGTTCTCCCAGCTGATGAATTTATCTCCTCGAGTAAACAAATTTTCCTAATCTTTCTGTTCAAGCGCCATCTAC,0.631 RPM ratio (pull-down/input)
2,GATGATTGTTCTCCCAGCTGATGAATTTTGCGCGTCGAGTAAACAAATTTTCCTAATCTTTCTGTTCAAGCGCCATCTAC,3.39 RPM ratio (pull-down/input)
3,GATGATTGTTCTCCCAGCTGATGAATTACGTGACTCGAGTAAACAAATTTTCCTAATCTTTCTGTTCAAGCGCCATCTAC,0.737 RPM ratio (pull-down/input)
4,GATGATTGTTCTCCCAGCTGATGAATTACTTCACTCGAGTAAACAAATTTTCCTAATCTTTCTGTTCAAGCGCCATCTAC,0.319 RPM ratio (pull-down/input)
5,GATGATTGTTCTCCCAGCTGATGAATTATTTTGTTCGAGTAAACAAATTTTCCTAATCTTTCTGTTCAAGCGCCATCTAC,1.15 RPM ratio (pull-down/input)
6,GATGATTGTTCTCCCAGCTGATGAATTCGCAATTTCGAGTAAACAAATTTTCCTAATCTTTCTGTTCAAGCGCCATCTAC,1.92 RPM ratio (pull-down/input)
7,GATGATTGTTCTCCCAGCTGATGAATTCCATTCGTCGAGTAAACAAATTTTCCTAATCTTTCTGTTCAAGCGCCATCTAC,0.494 RPM ratio (pull-down/input)
8,GATGATTGTTCTCCCAGCTGATGAATTGTGCATCTCGAGTAAACAAATTTTCCTAATCTTTCTGTTCAAGCGCCATCTAC,8.03 RPM ratio (pull-down/input)
9,GATGATTGTTCTCCCAGCTGATGAATTTCAACGATCGAGTAAACAAATTTTCCTAATCTTTCTGTTCAAGCGCCATCTAC,0.284 RPM ratio (pull-down/input)
10,GATGATTGTTCTCCCAGCTGATGAATTCCCTGCCTCGAGTAAACAAATTTTCCTAATCTTTCTGTTCAAGCGCCATCTAC,0.312 RPM ratio (pull-down/input)
11,GATGATTGTTCTCCCAGCTGATGAATTGTGGACCTCGAGTAAACAAATTTTCCTAATCTTTCTGTTCAAGCGCCATCTAC,0.571 RPM ratio (pull-down/input)
12,GATGATTGTTCTCCCAGCTGATGAATTTATTTGATCGAGTAAACAAATTTTCCTAATCTTTCTGTTCAAGCGCCATCTAC,2.62 RPM ratio (pull-down/input)
13,GATGATTGTTCTCCCAGCTGATGAATTTCTGTGATCGAGTAAACAAATTTTCCTAATCTTTCTGTTCAAGCGCCATCTAC,0.408 RPM ratio (pull-down/input)
14,GATGATTGTTCTCCCAGCTGATGAATTGTTGACATCGAGTAAACAAATTTTCCTAATCTTTCTGTTCAAGCGCCATCTAC,5.72 RPM ratio (pull-down/input)
15,GATGATTGTTCTCCCAGCTGATGAATTTCAGCAATCGAGTAAACAAATTTTCCTAATCTTTCTGTTCAAGCGCCATCTAC,1.94 RPM ratio (pull-down/input)
16,GATGATTGTTCTCCCAGCTGATGAATTGTGTGTTTCGAGTAAACAAATTTTCCTAATCTTTCTGTTCAAGCGCCATCTAC,4.97 RPM ratio (pull-down/input)
17,GATGATTGTTCTCCCAGCTGATGAATTGTAGCCGTCGAGTAAACAAATTTTCCTAATCTTTCTGTTCAAGCGCCATCTAC,0.622 RPM ratio (pull-down/input)
18,GATGATTGTTCTCCCAGCTGATGAATTATGAAACTCGAGTAAACAAATTTTCCTAATCTTTCTGTTCAAGCGCCATCTAC,0.828 RPM ratio (pull-down/input)
19,GATGATTGTTCTCCCAGCTGATGAATTATTCGCCTCGAGTAAACAAATTTTCCTAATCTTTCTGTTCAAGCGCCATCTAC,0.568 RPM ratio (pull-down/input)
20,GATGATTGTTCTCCCAGCTGATGAATTTGTGTTGTCGAGTAAACAAATTTTCCTAATCTTTCTGTTCAAGCGCCATCTAC,6.27 RPM ratio (pull-down/input)
21,GATGATTGTTCTCCCAGCTGATGAATTTTATTTCTCGAGTAAACAAATTTTCCTAATCTTTCTGTTCAAGCGCCATCTAC,1.53 RPM ratio (pull-down/input)

row,Sequence,binding signal
1,GATGATTGTTCTCCCAGCTGATGAATTATGATAATCGAGTAAACAAATTTTCCTAATCTTTCTGTTCAAGCGCCATCTAC,0.653 RPM ratio (pull-down/input)
2,GATGATTGTTCTCCCAGCTGATGAATTTGTAGTATCGAGTAAACAAATTTTCCTAATCTTTCTGTTCAAGCGCCATCTAC,5.7 RPM ratio (pull-down/input)
3,GATGATTGTTCTCCCAGCTGATGAATTAGTGAATTCGAGTAAACAAATTTTCCTAATCTTTCTGTTCAAGCGCCATCTAC,0.976 RPM ratio (pull-down/input)
4,GATGATTGTTCTCCCAGCTGATGAATTATCGGTCTCGAGTAAACAAATTTTCCTAATCTTTCTGTTCAAGCGCCATCTAC,0.382 RPM ratio (pull-down/input)
5,GATGATTGTTCTCCCAGCTGATGAATTAGGTCCTTCGAGTAAACAAATTTTCCTAATCTTTCTGTTCAAGCGCCATCTAC,0.354 RPM ratio (pull-down/input)
6,GATGATTGTTCTCCCAGCTGATGAATTATTGTGTTCGAGTAAACAAATTTTCCTAATCTTTCTGTTCAAGCGCCATCTAC,2.16 RPM ratio (pull-down/input)
7,GATGATTGTTCTCCCAGCTGATGAATTGTCCCGCTCGAGTAAACAAATTTTCCTAATCTTTCTGTTCAAGCGCCATCTAC,0.272 RPM ratio (pull-down/input)
8,GATGATTGTTCTCCCAGCTGATGAATTTAATCAATCGAGTAAACAAATTTTCCTAATCTTTCTGTTCAAGCGCCATCTAC,0.269 RPM ratio (pull-down/input)
9,GATGATTGTTCTCCCAGCTGATGAATTCTTTGTTTCGAGTAAACAAATTTTCCTAATCTTTCTGTTCAAGCGCCATCTAC,0.575 RPM ratio (pull-down/input)
10,GATGATTGTTCTCCCAGCTGATGAATTGACACTCTCGAGTAAACAAATTTTCCTAATCTTTCTGTTCAAGCGCCATCTAC,0.6 RPM ratio (pull-down/input)
11,GATGATTGTTCTCCCAGCTGATGAATTCAATTAGTCGAGTAAACAAATTTTCCTAATCTTTCTGTTCAAGCGCCATCTAC,1.25 RPM ratio (pull-down/input)
12,GATGATTGTTCTCCCAGCTGATGAATTGCATTGTTCGAGTAAACAAATTTTCCTAATCTTTCTGTTCAAGCGCCATCTAC,4.05 RPM ratio (pull-down/input)
13,GATGATTGTTCTCCCAGCTGATGAATTTGTGTTCTCGAGTAAACAAATTTTCCTAATCTTTCTGTTCAAGCGCCATCTAC,6.29 RPM ratio (pull-down/input)
14,GATGATTGTTCTCCCAGCTGATGAATTGTATGTATCGAGTAAACAAATTTTCCTAATCTTTCTGTTCAAGCGCCATCTAC,4.55 RPM ratio (pull-down/input)
15,GATGATTGTTCTCCCAGCTGATGAATTCGCCCACTCGAGTAAACAAATTTTCCTAATCTTTCTGTTCAAGCGCCATCTAC,0.406 RPM ratio (pull-down/input)
16,GATGATTGTTCTCCCAGCTGATGAATTTCCATTTTCGAGTAAACAAATTTTCCTAATCTTTCTGTTCAAGCGCCATCTAC,0.295 RPM ratio (pull-down/input)
17,GATGATTGTTCTCCCAGCTGATGAATTGCTTTATTCGAGTAAACAAATTTTCCTAATCTTTCTGTTCAAGCGCCATCTAC,1.09 RPM ratio (pull-down/input)
18,GATGATTGTTCTCCCAGCTGATGAATTGGGTGGTTCGAGTAAACAAATTTTCCTAATCTTTCTGTTCAAGCGCCATCTAC,0.736 RPM ratio (pull-down/input)
19,GATGATTGTTCTCCCAGCTGATGAATTTACCTCCTCGAGTAAACAAATTTTCCTAATCTTTCTGTTCAAGCGCCATCTAC,0.573 RPM ratio (pull-down/input)
20,GATGATTGTTCTCCCAGCTGATGAATTGTAGTAATCGAGTAAACAAATTTTCCTAATCTTTCTGTTCAAGCGCCATCTAC,1.03 RPM ratio (pull-down/input)
21,GATGATTGTTCTCCCAGCTGATGAATTGTTGTTATCGAGTAAACAAATTTTCCTAATCTTTCTGTTCAAGCGCCATCTAC,6.7 RPM ratio (pull-down/input)
